Bead autofluor: flagged as autofluorescent in microsphere protease counterscreen. compound autofluorescence counterscreen, microsphere flow cytometry; active compounds read high. 360,000 tested, 3.1% active. fluorescence intensity (no concentration beside the values); in the data active = fluorescence intensity above about 16000; inconclusive = no clear call, values can overlap the other calls
BJeLR lethal: BJeLR cell viability loss. BJeLR (HRASV12) viability, CellTiter-Glo ATP luminescence, 48 h. inhibition, % (concentration not given with the values). 300,000 tested, 0.17% active. AID 1554; in the data active = inhibition above about 50%; inconclusive = no clear call, values can overlap the other calls
BoNT A protease: BoNT A light chain protease inhibition; multiplex microsphere protease substrate cleavage, flow cytometry; inhibition, % at 10 µM; 360,000 tested, 0.17% active; AID 588499
BoNT F protease: BoNT F light chain protease inhibition; Multiplex microsphere protease cleavage assay, flow cytometry; AID 588497; 360,000 tested, 0.22% active; inhibition, % at 10 µM; in the data active = inhibition above about 35%, passing the limit was not always enough; inconclusive = no clear call, values can overlap the other calls
Anthrax LF inh2: blocks Bacillus anthracis lethal factor protease | P15917 | multiplex microsphere protease cleavage assay, LF | inhibition, % at 10 µM | 360,000 tested, 0.12% active
Target sequence (P15917 whole entry, looked up): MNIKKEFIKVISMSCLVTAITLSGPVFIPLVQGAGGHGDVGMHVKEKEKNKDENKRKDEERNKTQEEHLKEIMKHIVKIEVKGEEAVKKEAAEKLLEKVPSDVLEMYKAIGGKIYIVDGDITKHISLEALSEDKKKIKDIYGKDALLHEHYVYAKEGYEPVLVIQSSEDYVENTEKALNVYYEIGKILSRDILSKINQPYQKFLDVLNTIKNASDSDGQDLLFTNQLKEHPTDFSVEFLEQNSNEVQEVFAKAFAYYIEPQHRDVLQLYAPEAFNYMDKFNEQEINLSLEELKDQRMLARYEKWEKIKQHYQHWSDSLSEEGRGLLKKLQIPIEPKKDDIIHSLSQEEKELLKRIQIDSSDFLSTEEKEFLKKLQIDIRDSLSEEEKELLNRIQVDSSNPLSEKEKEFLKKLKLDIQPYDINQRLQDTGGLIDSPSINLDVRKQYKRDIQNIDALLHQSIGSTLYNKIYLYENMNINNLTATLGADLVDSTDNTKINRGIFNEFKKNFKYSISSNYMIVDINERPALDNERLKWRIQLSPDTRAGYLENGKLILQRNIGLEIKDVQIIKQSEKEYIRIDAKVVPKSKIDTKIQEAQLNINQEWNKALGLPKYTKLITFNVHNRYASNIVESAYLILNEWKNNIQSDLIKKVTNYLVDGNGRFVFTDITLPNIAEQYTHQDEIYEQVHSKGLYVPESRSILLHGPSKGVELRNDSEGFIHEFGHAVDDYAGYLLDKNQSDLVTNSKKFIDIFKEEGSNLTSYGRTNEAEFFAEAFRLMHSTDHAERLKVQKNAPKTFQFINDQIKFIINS
Numbers stand for hits. Compounds with a hit are over-represented: about 3.5% of the library has one in this group of screens. Cut-off read from the data, not from the text of the source, unless noted: active = inhibition above about 30%; inconclusive = no clear call, values can overlap the other calls; inactive = below that.

What do the screens show for `Cc1ccccc1OCCCCCNCCO`?
Bead autofluor: inactive; BJeLR lethal: inactive; BoNT A protease: inactive; BoNT F protease: inactive; Anthrax LF inh2: inactive

What do the screens show for `COc1ccc(-c2nc(C#N)c(N3CCCCC3)o2)cc1`?
Bead autofluor: inactive; BJeLR lethal: inactive; BoNT A protease: inactive; BoNT F protease: inactive; Anthrax LF inh2: inactive

Results for Cc1cc(NS(=O)(=O)c2ccc(NC(=O)NC3CCCCC3)cc2)no1 ?
Bead autofluor: 17035; BJeLR lethal: inactive; BoNT A protease: inactive; BoNT F protease: inactive; Anthrax LF inh2: inactive

Results for CSc1ccc(/C=c2\s/c(=C\C(=O)C(C)(C)C)n(CC(=O)NCCC3=CCCCC3)c2=O)cc1 ?
Bead autofluor: inactive; BJeLR lethal: inactive; BoNT A protease: inactive; BoNT F protease: inactive; Anthrax LF inh2: inactive

How did COc1cc(OC)cc(-c2noc([C@@H]3O[C@H](CO)[C@@H](O)[C@H]3O)n2)c1 do in these assays?
Bead autofluor: inactive; BoNT A protease: inactive; BoNT F protease: inactive; Anthrax LF inh2: inactive

Results for Cc1cc(C)n(C(=O)Cn2nc(C)c(Br)c2C)n1 ?
Bead autofluor: inactive; BJeLR lethal: inactive; BoNT A protease: inactive; BoNT F protease: inconclusive; Anthrax LF inh2: inactive

What do the screens show for `COC(=O)C12CCC(C)(c3nc4ccccc4nc31)C2(C)C` (stereo not drawn)?
Bead autofluor: inactive; BJeLR lethal: inactive; BoNT A protease: inactive; BoNT F protease: inactive; Anthrax LF inh2: inactive

Results for CC(C)S(=O)(=O)NC(=O)C1(C)CCN1C(=O)Cc1ccccc1 (stereo not drawn) ?
Bead autofluor: inactive; BoNT A protease: inactive; BoNT F protease: inactive; Anthrax LF inh2: inactive

How did COc1ccccc1NC(=O)Cn1nc(C(F)(F)F)c2c1CCCC2 do in these assays?
Bead autofluor: 25001; BJeLR lethal: inactive; BoNT A protease: inactive; BoNT F protease: inactive; Anthrax LF inh2: inactive

Results for NS(=O)(=O)c1ccc(CNC(=O)C23CC4CC(CC(C4)C2)C3)cc1 ?
Bead autofluor: inactive; BJeLR lethal: inactive; BoNT A protease: inactive; BoNT F protease: inactive; Anthrax LF inh2: inactive

How did CCOc1nc(-c2ccc(OC)cc2)ccc1-c1noc(-c2ccncc2)n1 do in these assays?
Bead autofluor: 23147; BoNT A protease: inconclusive; BoNT F protease: inactive; Anthrax LF inh2: inactive

Results for O=C1CN(C(=O)COC(=O)c2oc3ccccc3c2COc2ccccc2)c2ccccc2N1 ?
Bead autofluor: 22869; BJeLR lethal: inactive; BoNT A protease: inactive; BoNT F protease: inactive; Anthrax LF inh2: inactive

How did CCn1c(SCc2nnc(-c3ccccc3)o2)nnc1-c1ccc(S(=O)(=O)N2CCCC2)cc1 do in these assays?
Bead autofluor: 23063; BJeLR lethal: inactive; BoNT A protease: inactive; BoNT F protease: inactive; Anthrax LF inh2: inactive

How did O=S(=O)(Nc1ccccn1)c1ccc(Cl)cc1 do in these assays?
Bead autofluor: 23792; BJeLR lethal: inactive; BoNT A protease: inactive; BoNT F protease: inactive; Anthrax LF inh2: inactive

How did CCN(CC)C(=O)CC(c1ccccc1)c1ccco1 (stereo not drawn) do in these assays?
Bead autofluor: 24247; BJeLR lethal: inactive; BoNT A protease: inactive; BoNT F protease: inactive; Anthrax LF inh2: inactive

How did COc1ccc(N2C(=O)CSC23C(=O)N2CCCc4cccc3c42)cc1 (stereo not drawn) do in these assays?
Bead autofluor: inactive; BJeLR lethal: inactive; BoNT A protease: inactive; BoNT F protease: inactive; Anthrax LF inh2: inactive

How did CCOC(=O)C1CCN(C(=O)c2cccnc2Cl)CC1 do in these assays?
Bead autofluor: 20039; BJeLR lethal: inactive; BoNT A protease: inactive; BoNT F protease: inactive; Anthrax LF inh2: inactive

What do the screens show for `CCc1nc2ccc(C(=O)Nc3cccc(OCC(=O)N(C)C)c3)cn2c1N(C)Cc1cc2ccccc2s1`?
Bead autofluor: inactive; BoNT A protease: inactive; BoNT F protease: inactive; Anthrax LF inh2: inactive

How did CCn1c(SCC(=O)Nc2ccccc2OC)nc(O)cc1=O do in these assays?
Bead autofluor: inactive; BJeLR lethal: inactive; BoNT A protease: inactive; BoNT F protease: inconclusive; Anthrax LF inh2: inactive

Results for CCCCNc1nnc(SCC(=O)c2c(N)n(C3CC3)c(=O)[nH]c2=O)s1 ?
Bead autofluor: inactive; BoNT A protease: inactive; BoNT F protease: inactive; Anthrax LF inh2: inactive

What do the screens show for `CCOC(=O)N1CCC(NC(=O)c2cc(S(=O)(=O)N3CCOCC3)ccc2F)CC1`?
Bead autofluor: 20906; BJeLR lethal: inactive; BoNT A protease: inactive; BoNT F protease: inactive; Anthrax LF inh2: inactive

Results for Cc1ccc(NC(=O)c2noc3c2CCCCC3)cc1C ?
Bead autofluor: 16801; BJeLR lethal: inactive; BoNT A protease: inactive; BoNT F protease: inactive; Anthrax LF inh2: inactive

High-throughput results (PubChem)
